Molecules are shown by their SMILES. Records with an inconclusive call do not appear. The source made the active and inactive calls. The calls were made as follows, unless noted: active = hit-call score of the fitted dose curve at least 0.9, where 1 is the maximum; inactive = score below 0.9.

Read-out in assay [1]: Protein phosphatase 2A (PPP2R4), PTPA (gene 5524)
Kind of assay: LTEA_HepaRG_PPP2R4: Life Technologies and Expression Analysis (LTEA) Assay for Protein phosphatase 2A (PPP2R4) using HepaRG (AID 2283522). The note with it: mRNA level, 48 h; actives raise or lower the signal. In a few lines:
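Differentiated HepaRG cells in serum-free induction medium were exposed in duplicate for 48 h to eight concentrations, top 100 uM with half-log dilutions, in 0.5% DMSO. PPP2R4 mRNA was quantified by TaqMan qRT-PCR, normalized to ACTB, GAPDH and POLR2A.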

Read-out in assay [2]: Phosphatase and tensin (PTEN), PTEN (gene 5728)
The experiment in a line: LTEA_HepaRG_PTEN: Life Technologies and Expression Analysis (LTEA) Assay for Phosphatase and tensin (PTEN) using HepaRG (AID 2283523). The note with it: mRNA level, 48 h; actives raise or lower the signal. A digest of the protocol:
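Read-out is PTEN transcript level by multiplexed TaqMan qRT-PCR after 48 h chemical treatment of human HepaRG cultures in serum-free induction medium. Concentrations spanned 100 uM downward in half-log steps, 0.5% DMSO throughout; activity fitted in both directions against vehicle.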

Read-out in assay [3]: solute carrier (SLC22A1), SLC22A1 (gene 6580)
Kind of assay: LTEA_HepaRG_SLC22A1: Life Technologies and Expression Analysis (LTEA) Assay for solute carrier (SLC22A1) using HepaRG (AID 2283524). The note with it: mRNA level, 48 h; actives raise or lower the signal. In a few lines: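 HepaRG (human liver line), 48 h dosing in serum-free induction medium; 8 conc., half-log down from 100 uM, 0.5% DMSO vehicle, duplicates. Endpoint: SLC22A1 mRNA, qRT-PCR, housekeeping-normalized; gain/loss fit vs DMSO.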

Read-out in assay [4]: Pyruvate Dehydrogenase Kinase 4 (PDK4), PDK4 (gene 5166)
The experiment in a line: LTEA_HepaRG_PDK4: Life Technologies and Expression Analysis (LTEA) Assay for Pyruvate Dehydrogenase Kinase 4 (PDK4) using HepaRG (AID 2283525). To be noted: mRNA level, 48 h; actives raise or lower the signal. In a few lines: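 In this multiplexed human HepaRG expression assay, cells are treated 48 h with test chemicals across an eight-point range starting at 100 uM. PDK4 mRNA changes, normalized to ACTB/GAPDH/POLR2A, are fitted in both directions relative to vehicle.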

Read-out in assay [5]: NAD(P)H dehydrogenase [quinone] 1 (NQO1), NQO1 (gene 1728)
The experiment in a line: LTEA_HepaRG_NQO1: Life Technologies and Expression Analysis (LTEA) Assay for NAD(P)H dehydrogenase [quinone] 1 (NQO1) using HepaRG (AID 2283526). To be noted: mRNA level, 48 h; actives raise or lower the signal. In a few lines: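 Differentiated HepaRG cells, plated 48 h and then switched to serum-free induction medium, were exposed in duplicate for 48 h to 8-point half-log concentrations up to 100 uM in 0.5% DMSO. mRNA measured by qRT-PCR, normalized to ACTB, GAPDH, POLR2A; bidirectional fit versus DMSO.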

Read-out in assay [6]: Nuclear factor erythroid 2-related factor 2 (Homo sapiens) (UniProt Q16236)
Kind of assay: LTEA_HepaRG_NFE2L2: Life Technologies and Expression Analysis (LTEA) Assay for Nuclear factor erythroid 2-related factor 2 (NFE2L2) Transcription Factor using HepaRG (AID 2283527). The note with it: mRNA level, 48 h; actives raise or lower the signal. A digest of the protocol: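 Transcript level of NFE2L2 is the read-out, measured by microfluidic TaqMan qRT-PCR and normalized to three housekeeping genes. Human HepaRG cultures received test chemical for 48 h at up to 100 uM in half-log steps. Gain or loss of signal is fitted relative to 0.5% DMSO.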

Read-out in assay [7]: succinate dehydrogenase complex iron sulfur subunit B (SDHB), SDHB (gene 6390)
Kind of assay: LTEA_HepaRG_SDHB: Life Technologies and Expression Analysis (LTEA) Assay for succinate dehydrogenase complex iron sulfur subunit B (SDHB) using HepaRG (AID 2283528). To be noted: mRNA level, 48 h; actives raise or lower the signal. A digest of the protocol: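 SDHB transcript level read by TaqMan qRT-PCR, housekeeping-normalised (ACTB, GAPDH, POLR2A), after 48 h chemical treatment of plated HepaRG cells; eight concentrations top 100 uM, half-log steps, 0.5% DMSO, duplicates; fitted both directions against DMSO.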

Read-out in assay [8]: Signal transducer and activator of transcription 3 (Homo sapiens) (UniProt P40763)
Kind of assay: LTEA_HepaRG_STAT3: Life Technologies and Expression Analysis (LTEA) Assay for Signal transducer and activator of transcription (STAT3) using HepaRG (AID 2283529). The note with it: mRNA level, 48 h; actives raise or lower the signal. In a few lines:
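Read-out is STAT3 mRNA level by qRT-PCR, normalized to three housekeeping genes, in human HepaRG liver cells treated for 48 h. Concentrations ran from 100 uM downward in half-log steps; curves were fitted for gain or loss relative to 0.5% DMSO.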

Read-out in assay [9]: solute carrier (SLCO1B1), SLCO1B1 (gene 10599)
Kind of assay: LTEA_HepaRG_SLCO1B1: Life Technologies and Expression Analysis (LTEA) Assay for solute carrier (SLCO1B1) using HepaRG (AID 2283530). To be noted: mRNA level, 48 h; actives raise or lower the signal. In a few lines:
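Human HepaRG cultures treated for 48 h with an eight-concentration half-log series topping at 100 uM; SLCO1B1 measured by qRT-PCR and fitted bidirectionally relative to DMSO.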

Read-out in assay [10]: Transforming Growth Factor (TGFA), TGFA (gene 7039)
Kind of assay: LTEA_HepaRG_TGFA: Life Technologies and Expression Analysis (LTEA) Assay for Transforming Growth Factor (TGFA) using HepaRG (AID 2283532). To be noted: mRNA level, 48 h; actives raise or lower the signal. A digest of the protocol:
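HepaRG (human liver line), 48 h exposure, 8 conc. half-log down from 100 uM, 0.5% DMSO vehicle, duplicates; serum-free induction medium. TGFA mRNA by TaqMan qRT-PCR, ACTB/GAPDH/POLR2A normalization; gain/loss fit vs DMSO.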

Read-out in assay [11]: Transforming Growth Factor (TGFB1), TGFB1 (gene 7040)
Kind of assay: LTEA_HepaRG_TGFB1: Life Technologies and Expression Analysis (LTEA) Assay for Transforming Growth Factor (TGFB1) Transporter using HepaRG (AID 2283533). The note with it: mRNA level, 48 h; actives raise or lower the signal. A digest of the protocol: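 Eight-point concentration-response (max 100 uM, half-log) in HepaRG under serum-free induction conditions, 48 h. TGFB1 mRNA by qRT-PCR, housekeeping-normalized.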

Read-out in assay [12]: TIMP1, TIMP1 (gene 7076)
Kind of assay: LTEA_HepaRG_TIMP1: Life Technologies and Expression Analysis (LTEA) Assay for TIMP1 using HepaRG (AID 2283534). To be noted: mRNA level, 48 h; actives raise or lower the signal. A digest of the protocol:
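TIMP1 induction or repression in HepaRG cells after 48 h chemical exposure (eight concentrations, highest 100 uM), assessed by normalized qRT-PCR with bidirectional fitting to DMSO controls.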

Read-out in assay [13]: Tumor necrosis factor receptor 1 (TNFRSF1A), TNFRSF1A (gene 7132)
The experiment in a line: LTEA_HepaRG_TNFRSF1A: Life Technologies and Expression Analysis (LTEA) Assay for Tumor necrosis factor receptor 1 (TNFRSF1A) using HepaRG (AID 2283535). The note with it: mRNA level, 48 h; actives raise or lower the signal. In a few lines: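 Assay uses 48 h chemical treatment of differentiated HepaRG monolayers, tested in duplicate at eight concentrations from 100 uM downward in 0.5% DMSO. mRNA is normalized to ACTB, GAPDH and POLR2A, with induction or suppression fitted relative to vehicle.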

Read-out in assay [14]: Thyroid Hormone Responsive (THRSP), THRSP (gene 7069)
The experiment in a line: LTEA_HepaRG_THRSP: Life Technologies and Expression Analysis (LTEA) Assay for Thyroid Hormone Responsive (THRSP) using HepaRG (AID 2283536). The note with it: mRNA level, 48 h; actives raise or lower the signal. In a few lines: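 mRNA induction or loss relative to 0.5% DMSO vehicle was fitted bidirectionally across an eight-point curve whose highest exposure was 100 uM. Human HepaRG liver cells received chemicals in duplicate over 48 h before RNA extraction.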

Read-out in assay [15]: UDP glucuronosyltransferase (UGT1A1), UGT1A1 (gene 54658)
The experiment in a line: LTEA_HepaRG_UGT1A1: Life Technologies and Expression Analysis (LTEA) Assay for UDP glucuronosyltransferase (UGT1A1) using HepaRG (AID 2283538). To be noted: mRNA level, 48 h; actives raise or lower the signal. In a few lines:
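Differentiated human HepaRG cells in serum-free induction medium were exposed in duplicate for 48 h to eight half-log concentrations up to 100 uM in 0.5% DMSO. UGT1A1 mRNA was quantified by TaqMan qRT-PCR, normalized to ACTB, GAPDH and POLR2A, and fitted bidirectionally against DMSO.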

Read-out in assay [16]: X-box binding protein 1 (XBP1), XBP1 (gene 7494)
Kind of assay: LTEA_HepaRG_XBP1: Life Technologies and Expression Analysis (LTEA) Assay for X-box binding protein 1 (XBP1) using HepaRG (AID 2283540). The note with it: mRNA level, 48 h; actives raise or lower the signal. A digest of the protocol: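 Eight concentrations (half-log, highest 100 uM, 0.5% DMSO) tested in duplicate on HepaRG cells over 48 h in serum-free induction medium; qRT-PCR of XBP1 normalised to ACTB, GAPDH, POLR2A.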

Assay [17] in a line: LTEA_HepaRG_LDH_cytotoxicity: Cytotoxicity Assessment in the Life Technologies and Expression Analysis (LTEA) Assay (AID 2283563; active = hit-call score of the fitted dose curve at least 0.9, where 1 is the maximum). In a few lines: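 Spent-medium LDH after 48 h chemical exposure of HepaRG cells in serum-free induction medium; eight concentrations, half-log dilutions from 100 uM, duplicate wells, fitted upward relative to 0.5% DMSO.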
The nature of assay [18]: ATG_XTT_Cytotoxicity: Cytotoxicity Assessment in the Attagene TRANS-FACTORIAL HepG2 Assay (AID 2283584; active = hit-call score of the fitted dose curve at least 0.9, where 1 is the maximum). In a few lines:
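24 h chemical exposure of reporter-transfected HepG2; XTT signal loss vs DMSO indicates cytotoxicity.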

Chain of Nuclear factor erythroid 2-related factor 2 (Homo sapiens) (Q16236 whole entry, looked up): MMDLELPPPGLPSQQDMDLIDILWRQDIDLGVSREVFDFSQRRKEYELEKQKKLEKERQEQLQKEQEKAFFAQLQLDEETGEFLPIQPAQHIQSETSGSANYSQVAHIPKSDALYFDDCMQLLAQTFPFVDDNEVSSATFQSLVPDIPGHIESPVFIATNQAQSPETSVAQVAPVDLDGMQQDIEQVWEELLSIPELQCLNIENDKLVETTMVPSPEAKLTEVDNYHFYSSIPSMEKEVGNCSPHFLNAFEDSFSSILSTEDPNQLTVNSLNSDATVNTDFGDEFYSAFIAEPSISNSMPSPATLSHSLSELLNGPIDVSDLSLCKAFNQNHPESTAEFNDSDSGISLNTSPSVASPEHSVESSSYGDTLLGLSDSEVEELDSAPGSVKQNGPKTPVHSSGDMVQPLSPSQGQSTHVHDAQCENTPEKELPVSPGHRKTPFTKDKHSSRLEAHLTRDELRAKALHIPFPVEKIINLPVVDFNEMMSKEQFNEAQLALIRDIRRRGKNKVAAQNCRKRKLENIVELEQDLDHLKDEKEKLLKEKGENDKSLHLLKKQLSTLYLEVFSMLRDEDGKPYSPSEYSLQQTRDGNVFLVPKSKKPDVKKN
Chain of Signal transducer and activator of transcription 3 (Homo sapiens) (P40763 whole entry, looked up): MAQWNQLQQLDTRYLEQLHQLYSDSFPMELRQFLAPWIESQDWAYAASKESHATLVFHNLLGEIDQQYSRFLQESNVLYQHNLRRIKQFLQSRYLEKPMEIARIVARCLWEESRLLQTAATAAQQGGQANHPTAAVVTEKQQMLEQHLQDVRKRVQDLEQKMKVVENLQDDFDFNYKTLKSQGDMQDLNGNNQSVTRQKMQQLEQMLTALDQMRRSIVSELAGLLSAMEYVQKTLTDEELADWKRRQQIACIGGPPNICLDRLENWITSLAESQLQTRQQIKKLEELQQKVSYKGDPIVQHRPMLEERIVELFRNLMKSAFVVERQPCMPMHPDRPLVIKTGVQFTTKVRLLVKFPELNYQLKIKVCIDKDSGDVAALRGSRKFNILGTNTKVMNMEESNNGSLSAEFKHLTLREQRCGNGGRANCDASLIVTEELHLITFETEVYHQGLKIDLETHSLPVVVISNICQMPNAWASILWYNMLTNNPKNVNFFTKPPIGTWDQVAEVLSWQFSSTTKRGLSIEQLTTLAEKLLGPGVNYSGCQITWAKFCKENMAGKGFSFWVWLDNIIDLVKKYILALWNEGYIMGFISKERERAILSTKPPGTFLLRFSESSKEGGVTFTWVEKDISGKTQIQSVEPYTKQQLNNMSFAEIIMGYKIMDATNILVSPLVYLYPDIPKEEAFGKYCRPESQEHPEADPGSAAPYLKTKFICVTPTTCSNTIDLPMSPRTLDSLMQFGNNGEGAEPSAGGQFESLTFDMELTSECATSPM

Take `OCC1CO1` (stereo not given): the outcome in [1], in [2], in [3], in assay [4], in [5] and in assay [6] was inactive. Also, the outcome in assay [7], in assay [8], in assay [9], in assay [10], in [11] and in assay [12] was inactive. In addition, the compound was called inactive in [13], in [14], in assay [15], in assay [16], in assay [17] and in assay [18].
Consider `CCOP(=S)(NC(C)C)Oc1ccccc1C(=O)OC(C)C` (stereo not given), for which the compound was classed as inactive in assay [18].
In the case of `CCN(CC)c1ccccc1`, the result in assay [1], in assay [2], in assay [3], in assay [4], in [5] and in assay [6] was inactive. Also, the outcome in [7], in assay [8], in assay [9], in assay [10], in assay [11] and in assay [12] was inactive. Further, the compound was classed as inactive in assay [13], in assay [14], in [15], in assay [16], in assay [17] and in [18].
Consider `CCOP(=O)(O)C(N)=O`, for which, in assay [18], the call was inactive.
Same read-out and setting: to `N#Cc1c(-c2ccc(Cl)cc2)[nH]c(C(F)(F)F)c1Br` belongs “inactive”.
Take `CCOc1ccc(C(C)(C)COCc2cccc(Oc3ccccc3)c2)cc1`: the call in assay [1], in [2], in assay [3], in assay [4], in assay [5] and in [6] was inactive. Moreover, the call in [7], in assay [8], in assay [9], in [10], in [11] and in [12] was inactive. Further, the call in assay [13], in assay [14], in assay [16], in assay [17] and in [18] was inactive. Moreover, in assay [15], the concentration at half-maximal activity (AC50) (commonly the midpoint of the concentration-response curve, whichever way the signal moves) is 10.2 µM (active).
Take `NNC(N)=S`: the compound was classed as inactive in assay [18].
For the compound `O=C(O)C(Cl)Cl`, the compound was classed as inactive in [1], in assay [2], in assay [3], in [4], in assay [5] and in assay [6]. The result in assay [7], in assay [8], in [9], in assay [10], in [11] and in assay [12] was inactive. The compound was called inactive in assay [13], in assay [14], in assay [15], in assay [16], in assay [17] and in assay [18].
Consider `c1ccc(OP(Oc2ccccc2)Oc2ccccc2)cc1`, for which the outcome in [1], in [2], in assay [3], in assay [4], in assay [5] and in assay [6] was inactive. Further, the call in assay [7], in [8], in assay [9], in assay [10], in [11] and in assay [12] was inactive. Besides, the call in assay [13], in assay [14], in [15], in assay [16], in assay [17] and in assay [18] was inactive.
As for `Nc1ccc2ccccc2c1`, the call in assay [1], in assay [2], in assay [3], in assay [4], in [5] and in assay [7] was inactive. Also, the compound was called inactive in assay [8], in assay [9], in [10], in assay [11], in assay [12] and in [13]. In addition, the outcome in assay [16], in assay [17] and in assay [18] was inactive. Further, the AC50 in [6] is 29.8 µM (active); in assay [14], 9.29 µM (active); in assay [15], 18.8 µM (active).
As to `CCOP(=S)(Oc1ccc([N+](=O)[O-])cc1)c1ccccc1` (stereo not given), the result in assay [1], in assay [3], in assay [4], in [7], in assay [8] and in assay [10] was inactive. Moreover, the result in assay [11], in assay [12], in assay [13], in [16], in assay [17] and in assay [18] was inactive. The AC50 in assay [2] is 0.0422 µM (active); in [6], 37.9 µM (active); in assay [14], 50 µM (active); in [15], 12.7 µM (active).
Turning to `C=C(C)C(=O)OCC1CO1` (stereo not given), the compound was called inactive in [18].
The same measure, in the same setting: under `CC(C)(C)c1ccccc1OP(=O)(Oc1ccccc1)Oc1ccccc1` stands “inactive”.
